# Results published in ChEMBL document CHEMBL1961873, “Compounds: GSK PKIS; Assays: Nanosyn kinase panel” (2012).
# Molecular target: T1, Ephrin type-A receptor 3 (Homo sapiens) (UniProt P29320)
# T1 sequence (whole entry): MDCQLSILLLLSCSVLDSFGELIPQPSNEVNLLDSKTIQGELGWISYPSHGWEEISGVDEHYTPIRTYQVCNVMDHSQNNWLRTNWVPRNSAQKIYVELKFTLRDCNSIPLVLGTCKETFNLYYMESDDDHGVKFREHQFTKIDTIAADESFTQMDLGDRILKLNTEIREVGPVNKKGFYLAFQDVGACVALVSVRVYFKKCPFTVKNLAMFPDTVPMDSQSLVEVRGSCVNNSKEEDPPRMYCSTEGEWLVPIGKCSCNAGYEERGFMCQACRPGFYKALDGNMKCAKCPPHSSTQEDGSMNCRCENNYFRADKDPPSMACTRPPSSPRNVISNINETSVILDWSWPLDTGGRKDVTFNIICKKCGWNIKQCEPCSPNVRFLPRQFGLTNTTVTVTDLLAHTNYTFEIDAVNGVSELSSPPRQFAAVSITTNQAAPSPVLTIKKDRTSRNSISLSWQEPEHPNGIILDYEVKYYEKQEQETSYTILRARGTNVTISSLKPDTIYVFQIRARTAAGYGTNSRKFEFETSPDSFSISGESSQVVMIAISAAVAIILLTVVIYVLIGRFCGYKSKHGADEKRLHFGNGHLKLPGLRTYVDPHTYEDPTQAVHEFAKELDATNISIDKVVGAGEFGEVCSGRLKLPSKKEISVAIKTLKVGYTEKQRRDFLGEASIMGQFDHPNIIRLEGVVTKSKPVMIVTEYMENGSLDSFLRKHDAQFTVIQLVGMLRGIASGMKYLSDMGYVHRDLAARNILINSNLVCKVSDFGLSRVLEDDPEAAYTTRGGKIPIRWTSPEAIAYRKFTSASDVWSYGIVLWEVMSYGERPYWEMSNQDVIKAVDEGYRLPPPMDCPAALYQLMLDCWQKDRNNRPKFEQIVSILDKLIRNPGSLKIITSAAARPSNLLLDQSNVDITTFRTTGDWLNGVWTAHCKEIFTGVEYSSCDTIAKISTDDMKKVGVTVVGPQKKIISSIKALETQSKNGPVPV
# Conditions: at 0.1 µM
row,Compound,inhibition [%]
1,NC(=O)c1sc(-n2cnc3ccc(C(F)(F)F)cc32)cc1OCc1ccccc1Br,2.19
2,CCOc1ccc2c(-c3ccnc(Nc4cccc(C(F)(F)F)c4)n3)cnn2n1,1.59
3,COc1ccc(-c2cc(-c3c[nH]nc3-c3ccccn3)ccn2)cc1,4.5
4,CCn1c(-c2nonc2N)nc2ccccc21,5.44
5,Cc1cccc(Nc2ncc(-c3ccccc3)o2)c1,2.3
6,Nc1nc(-c2ccc(F)cc2)c(-c2ccc3ncccc3n2)s1,5.86
7,COc1cc(N2CCN(C(C)C)CC2)ccc1Nc1nc(Nc2ccc(F)cc2C(N)=O)c2cc[nH]c2n1,1.78
8,c1ccc(-c2nc3n(c2-c2ccc4c(c2)OCO4)CCC3)nc1,-0.11
9,Fc1ccc(-c2nn3ccccc3c2-c2ccncc2)cc1,3.94
10,CN(C)CCOc1ccc(-c2nc(-c3ccncc3)c(-c3ccc4c(c3)CC/C4=N\O)[nH]2)cc1,2.42
11,COC(=O)Nc1nc2ccc(Oc3ccc(NC(=O)Nc4cccc(Cl)c4)cc3)cc2[nH]1,4.1
12,N#Cc1c(NC(=O)CN2CCOCC2)sc2c1CCCC2,5.54
13,O=C(O[C@H]1CN[C@H](C#Cc2cc3ncnc(Nc4ccc(Cc5ccccc5)cc4)c3s2)C1)N1CCOCC1,2.25
14,CC(C)(CO)CNC(=O)c1ccc2c(c1)/C(=N/Nc1ccc(S(N)(=O)=O)cc1)C(=O)N2,-0.22
15,CS(=O)(=O)CCNCc1coc(-c2ccc3ncnc(Nc4ccc(OCc5ccccc5)cc4)c3c2)c1,7.79
16,CC(=O)Nc1cccc(C#Cc2cncnc2Nc2ccc(OCc3cccc(F)c3)c(Cl)c2)c1,4.65
17,COc1cc2ncn(-c3cc(OCc4ccccc4C(F)(F)F)c(C(=O)N(C)C)s3)c2cc1OC,2.89

row,Compound,inhibition [%]
1,NS(=O)(=O)c1ccc(Nc2ncc(-c3ccccc3)o2)cc1,2.94
2,Nc1nc(-c2cccc(Cl)c2)c(-c2ccc3ncccc3n2)s1,4.59
3,CCn1cc(-c2ccnc3[nH]ccc23)c(-c2cccc(NC(=O)Nc3ccc(OCc4ccccc4)cc3)c2)n1,0.1
4,Fc1cccc(COc2ccc(Nc3ncnc4sc(-c5ccco5)cc34)cc2Cl)c1,3.15
5,N#Cc1c(NC(=O)c2ccc(F)cc2)sc2c1CCCC2,1.47
6,COc1cccc(-n2ncc3c(N/N=C/c4ccc(F)cc4)ncnc32)c1,4.05
7,c1cc(-c2cnn3nc(N4CCOCC4)ccc23)nc(NC2CC2)n1,5.23
8,CCn1c(-c2nonc2N)nc2c(C#CC(C)(C)O)nc(OC[C@H](N)c3ccccc3)cc21,2.11
9,Nc1ncc(-c2cccc(S(N)(=O)=O)c2)c2scc(-c3ccc(F)c(Cl)c3)c12,27.4
10,O=C(Nc1n[nH]c2cc(-c3ccc(F)cc3)ccc12)C1CC1,2.89
11,CC(=O)NCc1cccc(C#Cc2cncnc2Nc2ccc(OCc3cccc(F)c3)c(Cl)c2)c1,-2.09
12,CNC(=O)c1cccc(C#Cc2cncnc2Nc2ccc(OCc3cccc(F)c3)c(Cl)c2)c1,1.08
13,COc1cccc(-c2c[nH]c3c(N/N=C/c4ccncc4)ncnc23)c1,3.44
14,[O-][S+]1CCN(Cc2ccc(-c3ccc4ncnc(Nc5ccc(OCc6cccc(F)c6)c(Cl)c5)c4c3)o2)CC1,5.19
15,CCN(CC)S(=O)(=O)c1ccc(OC)c(Nc2ncc(-c3ccccc3)o2)c1,2.4
16,CCCN(CCS(C)(=O)=O)Cc1ccc(-c2ccc3ncnc(Nc4ccc(OCc5cccc(F)c5)c(Cl)c4)c3c2)o1,2.56
17,COc1cc2c(cc1Nc1nc(Nc3ccsc3C(N)=O)c3cc[nH]c3n1)N(C(=O)CN(C)C)CCC2(C)C,4.65

# Molecular target: T1, Ephrin type-A receptor 3 (Homo sapiens)
# Conditions: at 1 µM
row,Compound,inhibition [%]
1,NC(=O)c1sc(-n2cnc3ccc(C(F)(F)F)cc32)cc1OCc1ccccc1Br,5.58
2,CCOc1ccc2c(-c3ccnc(Nc4cccc(C(F)(F)F)c4)n3)cnn2n1,5.76
3,COc1ccc(-c2cc(-c3c[nH]nc3-c3ccccn3)ccn2)cc1,7.51
4,CCn1c(-c2nonc2N)nc2ccccc21,3.08
5,Cc1cccc(Nc2ncc(-c3ccccc3)o2)c1,2.7
6,Nc1nc(-c2ccc(F)cc2)c(-c2ccc3ncccc3n2)s1,6.22
7,COc1cc(N2CCN(C(C)C)CC2)ccc1Nc1nc(Nc2ccc(F)cc2C(N)=O)c2cc[nH]c2n1,1.28
8,c1ccc(-c2nc3n(c2-c2ccc4c(c2)OCO4)CCC3)nc1,1.96
9,Fc1ccc(-c2nn3ccccc3c2-c2ccncc2)cc1,5.1
10,CN(C)CCOc1ccc(-c2nc(-c3ccncc3)c(-c3ccc4c(c3)CC/C4=N\O)[nH]2)cc1,3.57
11,COC(=O)Nc1nc2ccc(Oc3ccc(NC(=O)Nc4cccc(Cl)c4)cc3)cc2[nH]1,8.5
12,N#Cc1c(NC(=O)CN2CCOCC2)sc2c1CCCC2,6.42
13,O=C(O[C@H]1CN[C@H](C#Cc2cc3ncnc(Nc4ccc(Cc5ccccc5)cc4)c3s2)C1)N1CCOCC1,3.5
14,CC(C)(CO)CNC(=O)c1ccc2c(c1)/C(=N/Nc1ccc(S(N)(=O)=O)cc1)C(=O)N2,1.81
15,CS(=O)(=O)CCNCc1coc(-c2ccc3ncnc(Nc4ccc(OCc5ccccc5)cc4)c3c2)c1,5.01
16,CC(=O)Nc1cccc(C#Cc2cncnc2Nc2ccc(OCc3cccc(F)c3)c(Cl)c2)c1,3.23
17,COc1cc2ncn(-c3cc(OCc4ccccc4C(F)(F)F)c(C(=O)N(C)C)s3)c2cc1OC,1.92

row,Compound,inhibition [%]
1,NS(=O)(=O)c1ccc(Nc2ncc(-c3ccccc3)o2)cc1,4.57
2,Nc1nc(-c2cccc(Cl)c2)c(-c2ccc3ncccc3n2)s1,4.27
3,CCn1cc(-c2ccnc3[nH]ccc23)c(-c2cccc(NC(=O)Nc3ccc(OCc4ccccc4)cc3)c2)n1,1.02
4,Fc1cccc(COc2ccc(Nc3ncnc4sc(-c5ccco5)cc34)cc2Cl)c1,4.97
5,N#Cc1c(NC(=O)c2ccc(F)cc2)sc2c1CCCC2,2.8
6,COc1cccc(-n2ncc3c(N/N=C/c4ccc(F)cc4)ncnc32)c1,4.06
7,c1cc(-c2cnn3nc(N4CCOCC4)ccc23)nc(NC2CC2)n1,5.8
8,CCn1c(-c2nonc2N)nc2c(C#CC(C)(C)O)nc(OC[C@H](N)c3ccccc3)cc21,1.87
9,Nc1ncc(-c2cccc(S(N)(=O)=O)c2)c2scc(-c3ccc(F)c(Cl)c3)c12,68.6
10,O=C(Nc1n[nH]c2cc(-c3ccc(F)cc3)ccc12)C1CC1,4.36
11,CC(=O)NCc1cccc(C#Cc2cncnc2Nc2ccc(OCc3cccc(F)c3)c(Cl)c2)c1,0.64
12,CNC(=O)c1cccc(C#Cc2cncnc2Nc2ccc(OCc3cccc(F)c3)c(Cl)c2)c1,0.39
13,COc1cccc(-c2c[nH]c3c(N/N=C/c4ccncc4)ncnc23)c1,6.01
14,[O-][S+]1CCN(Cc2ccc(-c3ccc4ncnc(Nc5ccc(OCc6cccc(F)c6)c(Cl)c5)c4c3)o2)CC1,2.42
15,CCN(CC)S(=O)(=O)c1ccc(OC)c(Nc2ncc(-c3ccccc3)o2)c1,2.35
16,CCCN(CCS(C)(=O)=O)Cc1ccc(-c2ccc3ncnc(Nc4ccc(OCc5cccc(F)c5)c(Cl)c4)c3c2)o1,2.25
17,COc1cc2c(cc1Nc1nc(Nc3ccsc3C(N)=O)c3cc[nH]c3n1)N(C(=O)CN(C)C)CCC2(C)C,4.34
